Screens deposited in PubChem by National Center for Advancing Translational Sciences (NCATS).
In the library only some 8% were active in any assay of this set; here they are far more common.
SARS PLP yeast = SARS-CoV PLP inhibition in yeast. S. cerevisiae expressing SARS-CoV PLpro, growth rescue. Potency, µM (series often up to 32.9 µM), without a hit: top-dose activity, positive = growth rescue, actives largely listed as activators. 0.19% of 330,000 active. AID 485353; calls by dose curve; further: potency means the concentration at half of the fitted maximal effect; 0% is about no effect; nearly all actives have a fitted effect of over 55% in size
HCV inh = blocks hepatitis C virus; Huh7.5.1 HCVcc-Cre infection, luciferase reporter, 44 h; Potency, µM (highest dose often 41.8 µM), inactives show top-dose activity change, negative = inhibition, most hits filed as inhibitors; 3.4% of 340,000 active; AID 651820; active means well fitted inhibition curve with a large enough effect; inconclusive means small, poorly fitted or top-dose-only effect, or another doubt; inactive means no such curve, though single readings can be large or run the other way; further: potency means the concentration at half of the fitted maximal effect; on the % scale 0 is the no-effect control and ±100 the full control effect
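Antiviral activity was scored by luciferase reporter output from cells infected with HCVcc-Cre (~0.5 moi) in presence of compound, 44 h infection period, cells seeded 1,000/well 4 h prior.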
Lassa entry inh = inhibitors of Lassa virus binding or cell entry; Potency, µM (series often up to 37.9 µM), for the others: at the highest dose activity change, negative = inhibition, usual class: inhibitors; Lassa virus pseudotype entry inhibition, cell reporter; AID 540256; 1.2% of 300,000 active; calls by dose curve; tested in HEK293 cells; further: potency means the concentration at half of the fitted maximal effect; on the % scale 0 is the no-effect control and ±100 the full control effect; nearly all actives have a fitted effect of over 50% in size
FMDV antiviral = foot and mouth disease virus antiviral activity; FMDV antiviral cell-based qHTS; Potency, µM (top dose mostly 57.9 µM), without a hit: at the highest dose activity change, negative = inhibition, actives largely listed as inhibitors; 1.2% of 410,000 active; calls by dose curve; tested in HEK293T cells; further: read-out not given here; potency means the concentration at half of the fitted maximal effect; on the % scale 0 is the no-effect control and ±100 the full control effect; nearly all actives have a fitted effect of over 45% in size
HCMV antiviral = human cytomegalovirus inhibition. 4.5% of 410,000 active. activity change, negative = inhibition, % at 57.5 µM. HFF cells, HCMV-luciferase reporter, 72 h; stronger effect = lower value. AID 1259415; in the data active means activity change below about -60%; inconclusive means no clear call, values can overlap the other calls; inactive means above about -39%; further: on the % scale 0 is the no-effect control and ±100 the full control effect
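Two-dose cell screen: HFF monolayers treated with compounds and infected with luciferase-expressing HCMV at 1 PFU/cell, 72 h at 37C, then lysed for luciferase measurement.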
Marburg entry inh = blocks Marburg virus binding to or entry into cells | Marburg virus pseudotyped entry inhibition, cell reporter | Potency, µM (top dose mostly 37.8 µM), without a hit: at the highest dose activity change, negative = inhibition, actives largely listed as inhibitors | 1.8% of 300,000 active | AID 540276; calls by dose curve; tested in HEK293 cells; further: potency means the concentration at half of the fitted maximal effect; on the % scale 0 is the no-effect control and ±100 the full control effect
Numbers without * were called inactive; ? = inconclusive; nt = no result shown; ! = a repeat was not active; [ ] = another dose, or the depositor's remark.

SMILES | SARS PLP yeast | HCV inh | Lassa entry inh | FMDV antiviral | HCMV antiviral | Marburg entry inh
CCN(CCO)CCCC(C)Nc1ccnc2cc(Cl)ccc12 (stereo not given) | nt | nt | nt | -13.7% | nt | nt
CCCCCOC(=O)CSc1nc2sc3c(c2c(=O)n1Cc1ccccc1)CC(C)(CC)OC3 (stereo not given) | nt | nt | -14.8%[46.1 µM] | -3.4% | -10.4 | nt
Cc1ccc2[nH]c3c(c2c1)CCCC3=O | -6.5% | 10µM* | 14.3% | 33.4% | 145.4 | -18.0%[46.1 µM]
COc1ccc(N2CCN(C(=O)C3CCN(S(=O)(=O)c4cccc5nonc45)CC3)CC2)cc1 | nt | nt | 4.3%[46.1 µM] | 0.0% | -17.7 | nt
COc1ccc(Nc2nc(-c3cccc(OC)c3O)nc3ccccc23)cc1 | -6.3% | 5.62µM* | nt | 3.9% | ? | nt
Cc1cc(O)c(-c2cc(C(=O)Nc3ccc(S(=O)(=O)N4CCOCC4)cc3)[nH]n2)cc1C | -2.0% | ? | ? | ? | ? | ?
CC12C=C(/C=C/c3ccccc3)C(C)(C1)C(c1ccccc1)CC2=O (stereo not given) | nt | nt | nt | nt | nt | -4.1%[14.2 µM]
COc1ccc(COC(=O)N/N=C(\C)CC(=O)Nc2c(C)cc(C)cc2C)cc1 | 2.6% | -14.1% | 7.3µM* | -6.5% | -3.7 | 11.8%[46.1 µM]
COc1cccc(/C=C/c2ccc3cccc(O)c3n2)c1 | -5.7% | ? | ? | -24.0% | -94.5* | ?
CCOc1ccc(C(=O)CN2C(=O)NC3(CCCCCC3)C2=O)cc1 | 4.3% | ? | 6.2% | -7.0% | -5.5 | 25.6%[46.1 µM]
CCCN1C(=O)/C(=C/c2ccc(N3CCOCC3)cc2)NC1=S | 7.9% | -20.5% | nt | -15.6% | -4.9 | nt
CC(=O)N1CCCc2cc(S(=O)(=O)N3CCCC(C(=O)N4CCN(c5cc(C)ccc5C)CC4)C3)ccc21 (stereo not given) | -30.2% | 10µM* | 5.62µM* | 28.2µM* | -77.6*! | ?
NC(=O)COC(=O)c1cccnc1Nc1ccccc1F | -1.6% | 4.5% | 19.4% | 14.3% | -70.7* | 16.5%[46.1 µM]
CC(C)c1nnc(NC(=O)c2nc(S(=O)(=O)Cc3ccccc3)ncc2Cl)s1 | 0.6% | ? | ? | 4.47µM* | -110.4* | ?
CCOC(=O)c1cc(S(=O)(=O)NCc2ccc(OC)cc2)[nH]n1 | nt | nt | 5.0%[46.1 µM] | 8.7% | 58.7 | nt
Cc1ccc(Cl)cc1Nc1sc(C(=O)c2ccc(F)cc2)c(N)c1S(C)(=O)=O | nt | nt | ? | ? | -5.8 | -33.5%[46.1 µM]
COc1ccc(-c2csc(NC(=O)CN3C(=O)C4CC=CCC4C3=O)n2)cc1OC (stereo not given) | nt | ? | nt | ? | -110.8* | nt
CC(C)(C)C1=CC(=O)C(N2CCOCC2)=CC1=O | -13.9% | -11.4% | 12.6µM* | ? | 63.2 | ?
O=C(NNC(=O)c1ccccc1O)c1ccc(Cl)c(S(=O)(=O)N2CCc3ccccc32)c1 | 1.1% | ? | ? | ? | -72.4* | -28.6%[46.1 µM]
Cc1ccc(S(=O)(=O)n2cc(C=O)c3ccccc32)cc1 | 0.0% | -27.9% | nt | 3.1% | 25.7 | nt
CCCCOc1ccc(C(=O)NCCc2sc3nc(-c4ccc(OC)cc4)nn3c2C)cc1 | nt | nt | 1.0%[46.1 µM] | -9.6% | 37.7 | nt
CN1CCN(c2nc(N3CCN(c4ccccc4)CC3)ncc2F)CC1 | -3.7% | 6.31µM* | -17.1% | nt | -28.9 | ?
Cc1[nH]c2ccc(F)cc2c1CCNC(=O)c1cc2cc(Cl)ccc2oc1=O | nt | nt | -5.1%[46.1 µM] | ? | -7.3 | 2.7%[46.1 µM]
O=C(Cn1cc(C(=O)c2ccncc2)c(=O)c2cc(F)ccc21)Nc1ccc(Cl)cc1 | nt | nt | 4.8%[46.1 µM] | -13.9% | -16.9 | nt
CC(=O)Oc1ccccc1/C=C/c1nc2ccccc2c(=O)o1 | -2.7% | 6.7% | 2µM* | ? | -9.5 | ?
SMILES | SARS PLP yeast | HCV inh | Lassa entry inh | FMDV antiviral | HCMV antiviral | Marburg entry inh
Cc1cc(C)cc(NS(=O)(=O)c2ccc(-c3cnc(C4CC4)o3)cc2)c1 | -2.9% | 4.5% | nt | -9.1% | ? | nt
CCc1ccc(NC(=O)CC2C(=O)N(c3cccc(OC)c3)C(=O)N2C2CCCC2)cc1 (stereo not given) | nt | nt | ? | 2.2% | -4.1 | nt
CCOc1cc(/C=C2\C(=O)N(c3nc(-c4ccc(Br)cc4)cs3)N=C2c2ccccc2)ccc1O | 14.1% | -20.7% | 21.4% | 5.62µM* | nt | -3.4%[46.1 µM]
Nc1c(Br)cc2c(c1Br)C(O)c1ccccc1-2 (stereo not given) | nt | ? | 12.9%[46.1 µM] | 2.9% | 96.0 | 3.2%
C/C(N)=C(/C#N)C(=O)CSc1nc2cc(Cl)ccc2c(=O)n1Cc1ccco1 | 7.9% | 14.1µM* | ? | -23.9% | ? | 3.7%
COc1ccc(CN2C(=O)C(C)Nc3ncnc(N4CCOCC4)c32)cc1 (stereo not given) | 3.3% | -0.5% | nt | -23.9% | -64.6* | nt
CCN(CC)S(=O)(=O)c1cccc(C(=O)NC(Cc2c[nH]c3ccccc23)c2nnc3n2CCC3)c1 (stereo not given) | 7.2% | 31.9% | ? | -1.8% | -61.1* | -1.1%
c1ccc(-c2nnc(CN3CCN(c4ccccn4)CC3)o2)cc1 | nt | nt | -0.1%[46.1 µM] | 2.4% | 21.4 | 15.7%[46.1 µM]
CCCC(=O)C1=C(c2ccc(C)cc2)N(C(=O)CCC)n2cnnc2S1 | nt | nt | 9.7%[46.1 µM] | -20.7% | -94.6* | nt
COC(=O)c1c(-c2cccs2)csc1NC(=O)c1cc(OC)cc(OC)c1 | nt | nt | -12.7%[46.1 µM] | 0.0% | -9.3 | ?
CC1CC(Nc2ccccc2)c2ccccc2N1C(=O)c1ccco1 (stereo not given) | 4.9% | -25.1% | -17.6% | -13.0% | -11.4 | ?
COc1cc(/C=C/C(=O)O)ccc1O | nt | 19.6% | nt | -5.6% | nt | nt
Cc1ccc2c(c1)CN(C(=O)CC(c1ccccc1)c1ccco1)CC(C)O2 (stereo not given) | nt | nt | nt | -5.8% | nt | nt
COC(=O)c1nn(-c2ccc3c(c2)CCN3C(C)=O)cc1O | -9.2% | -6.4% | 2.59µM* | 8.91µM* | ? | ?
CCn1c(CCl)nc2cc(S(=O)(=O)N3CCOCC3)ccc21 | -1.2% | ? | ? | 28.2µM* | 19.9 | -13.9%
COc1ccc(C(=O)c2cn(Cc3ccc(C)cc3)c3cc4c(cc3c2=O)OCO4)cc1 | nt | nt | ? | -24.6% | -65.3* | ?
Cc1ccc2[nH]c(O)c(N=Nc3ccc(S(N)(=O)=O)cc3)c2c1 | nt | nt | 3.97µM* | nt | nt | nt
COc1cc(/C=C/c2ccc3cccc(O)c3n2)cc(OC)c1OC | 0.9% | ? | ? | 1.1% | -94.4* | ?
O=C(Nc1nc(-c2ccc(Oc3ccccc3)cc2)cs1)C1=COCCO1 | -12.9% | ? | ? | ? | -64.0* | ?
O=C(NC1CCN(Cc2ccccc2)CC1)c1ccc(S(=O)(=O)NCc2ccco2)cc1 | -0.5% | 3.98µM* | -24.1%[46.1 µM] | -29.0% | -29.8 | 3.55µM*
COCCn1c(=O)c(-c2ccc(OC)cc2)nc2cnc(N3CCOCC3)nc21 | nt | nt | nt | -0.7% | nt | nt
COC(=O)c1ccccc1NC(=O)c1cn2c3c(ccc(Cl)c3c1=O)OC(C)C2 (stereo not given) | nt | nt | -6.1%[46.1 µM] | -8.2% | -0.2 | nt
CCC1CN(CCNC(=O)c2cc(C(C)C)nn2C)Cc2cc(OC)ccc2O1 (stereo not given) | nt | nt | nt | -29.5% | nt | nt
CN(C)C=C1C(=O)N(C2CCCCC2)C(=O)N(C2CCCCC2)C1=O | -13.5% | 13.4% | ? | 17.8µM* | 32.9 | -22.7%
